RecA splice inh: blocks M. tuberculosis RecA intein splicing; AID 2221; 0.75% of 290,000 active; P9WHJ3; inhibition, % (no concentration beside the values); cell-free RecA intein splicing, fluorescence; in the data active = inhibition above about 30%;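 also: 0% = vehicle wells and 100% = reference inhibitor control wells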
Mtb betalactam: beta-lactam sensitization of Mtb H37Rv; M. tuberculosis H37Rv growth with meropenem, percent inhibition; inhibition, % at 25 µM; 0.27% of 330,000 active; call rule not given here;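 also: growth measured after seven days incubation then overnight dye step; 0% = bacteria only wells and 100% = bacteria with antibiotic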
GDH-TPI counter: GDH-TPI coupled enzyme inhibition counter-screen; 1.2% of 360,000 active; GDH-TPI coupled enzyme counterscreen, NADH absorbance; inhibition, % at 4.8 µM;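 also: 0% = DMSO wells and 100% = wells lacking the enzyme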
CCHF vOTU inh: blocks the CCHF virus ovarian tumor domain protease; inhibition, % at 11.5 µM; AID 651958; 0.55% of 370,000 active; CCHFV vOTU protease, Pep-AMC fluorescence; also: 0% = vehicle wells with enzyme and 100% = no enzyme wells
FBA Mtb inh: Mtb fructose-bisphosphate aldolase inhibition | P9WQA3 | purified M. tuberculosis FBA, fluorescence read-out | inhibition, % at 1 µM | 2.3% of 360,000 active | AID 588726; in the data active = inhibition above about 27%;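 also: 0% = vehicle and 100% = reference inhibitor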
Target sequence (P9WQA3 whole entry, looked up): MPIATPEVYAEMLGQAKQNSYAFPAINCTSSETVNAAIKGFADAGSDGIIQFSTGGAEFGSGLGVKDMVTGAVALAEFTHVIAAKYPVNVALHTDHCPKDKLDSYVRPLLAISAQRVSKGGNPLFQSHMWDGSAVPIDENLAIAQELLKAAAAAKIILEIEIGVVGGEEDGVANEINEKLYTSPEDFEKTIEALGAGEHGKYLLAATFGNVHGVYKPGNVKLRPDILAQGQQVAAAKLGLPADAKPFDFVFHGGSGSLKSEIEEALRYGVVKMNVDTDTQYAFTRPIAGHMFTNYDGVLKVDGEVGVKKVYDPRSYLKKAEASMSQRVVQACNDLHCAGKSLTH
Active calls of the source: *; i = inactive; ? = inconclusive; / = not tested or not shown; + = active, no number. Sampled rows, rich in hits. Any-hit rate of the full collection: about 4.2%. Rule as the data show it, unless noted: active = inhibition above about 30%; inactive = the rest.

SMILES	RecA splice inh	Mtb betalactam	GDH-TPI counter	CCHF vOTU inh	FBA Mtb inh
CC(C)OC(=O)c1ccc(N)cc1	0.9	-6.2	7.5	-1.3	-1.1
COc1ccc(C2=CC(c3ccc(C)cc3)n3nnnc3N2)cc1 (configuration not stated)	-89.6	15.2	24.7	/	20.6
Cc1ccn2c(NC3CCCCC3)c(-c3cccc(SC4CCCCC4)c3)nc2c1	/	27.8	1.8	-9.6	20.5
N#CCCCc1cn(-c2ccc(-c3noc4c3C(=O)N(CC(=O)N3CCOCC3)CC4)cc2)nn1	/	/	/	-1.8	/
CCOC(=O)[C@@]12CN(C(=O)OC(C)(C)C)CC=C1N(Cc1ccc(OC)cc1)C(=O)[C@H]2CC(=O)NCCC(C)C	/	/	/	18.8	/
CCc1ccccc1NC(=O)c1cnc2scc(C)n2c1=O	-7.3	7.8	1.4	5.0	-0.6
Cc1c(CCC(=O)O)c(=O)oc2cc(O)ccc12	-50.4	-8.2	20.2	-351.2	+
COc1ccc(C2CC(c3ccccc3)=NN2C(=S)Nc2ccccc2)cc1 (configuration not stated)	-7.0	7.0	34.1*	-7.5	-1.4
Cc1ccc(NC(=O)c2cccc(N3C(=O)C4C5C=CC(C5)C4C3=O)c2)cc1C (configuration not stated)	-0.9	-4.9	3.9	4.8	2.2
O=c1cc(-c2ccc3c(c2)OCO3)oc2ccccc12	-5.6	7.0	39.2*	-14.7	21.6
Cc1ccc(OCC(=O)N2CCOCC2)cc1C	-3.7	-13.0	3.0	8.1	1.6
CCOC(=O)c1c(-n2c(C)cc(C=C3C(=O)NC(=S)NC3=O)c2C)sc2c1CCCC2	-1.7	2.4	32.3*	/	3.0
Cc1cc2c(c(=O)o1)[C@@]1(C(=O)N(C)c3ccccc31)C1=C(CC3(CCCCC3)OC1=O)O2	/	/	/	-4.0	/
COc1cc(/C=N/NC(=O)Cc2nnc(N)s2)cc(OC)c1OC	-2.0	-8.4	5.6	1.1	5.9
COc1cc(OC)cc(C(=O)NCC(=O)OCc2cc(=O)oc3cc(OC)ccc23)c1	/	-10.4	11.3	-14.0	14.9
COc1ccc2[nH]c3c(c2c1)CC(C)NC3=O (configuration not stated)	-2.2	6.0	14.7	-52.9	121.4*
O=C(COc1ccc2c(c1)oc(=O)c1ccccc12)N[C@@H](Cc1ccccc1)C(=O)O	-3.6	-6.4	8.8	-63.9	115.5*
N#CCSc1nc2cc(C(=O)N3CCC(C(N)=O)CC3)ccc2c2nc3ccccc3n12	1.4	-5.9	31.5*	/	0.8
Cc1c(-c2cc(C(=O)O)on2)cnn1C	-0.8	-5.1	-6.8	-8.7	-9.3
C(=N\Nc1ncnc2sc3c(c12)CCC3)/c1cccs1	-3.8	99.7	33.3*	4.9	3.0
O=C(O)C1CCN(C(=O)COc2ccc3c(c2)oc(=O)c2ccccc23)CC1	1.7	-9.4	10.8	-102.4	138.4*
CC[C@@]1(c2ccc(C)cc2)C(=O)N(C(=O)OC)N1C(=O)OC	/	/	/	-5.5	/
CCNC(=O)O[C@@H]1C=C[C@@H](C#Cc2ccc(C(C)(C)C)cc2)O[C@@H]1COC(C)=O	/	/	/	17.2	/
Cn1cccc1/C=N/NC(=O)Cc1ccccc1	-2.1	-6.6	23.9	-10.2	-2.3
N#Cc1c(N)n(CCNC(=O)c2cccs2)c2nc3ccccc3nc12	i	-16.7	8.8	-197.3	+
SMILES	RecA splice inh	Mtb betalactam	GDH-TPI counter	CCHF vOTU inh	FBA Mtb inh
CC1(C)Cc2c(c(N3CCOCC3)nc3sc(-c4ccc(C(=O)O)o4)c(N)c23)CO1	-339.8	-4.3	36.9*	-1.3	68.6*
Oc1ccc(/C=N/N=C/c2ccc(O)cc2)cc1	/	-2.5	31.2*	12.0	0.1
Cc1ccc(OCc2nnc(SCC(=O)Nc3cccc4ccccc34)n2Cc2ccco2)cc1	/	/	/	9.0	/
Cc1ccsc1/C=N\NC(=O)c1ccc2c(c1)OCO2	-1.6	-3.0	39.7*	13.6	-0.1
CC(C)c1nc(NCCO)c(C#N)c2c1CCCC2	3.5	5.0	38.8*	-1.7	16.4
CCNc1ccc2noc3c2c1C(=O)c1ccccc1-3	-2.2	45.9	1.5	16.3	-3.4
CCCCCCSc1cccc(-c2nc3ccc(C)cn3c2NC2CCCCC2)c1	1.6	-4.6	6.0	1.6	4.3
CCOC(=O)N1CCN(C(=O)C[C@H]2C[C@@]3(C(=O)OC)C(=C[C@H](C(C)(C)C)O[C@@H]3C)N(CCc3ccc(OC)c(OC)c3)C2=O)CC1	/	/	/	0.5	/
O=c1cc(Nc2cccc(Br)c2)[nH]c(=O)[nH]1	1.6	0.0	5.7	-7.3	2.3
CCOP(=O)(OCC)c1nc(-c2ccccc2)oc1N1CCCCC1	-0.9	-1.1	1.4	-98.0	+
CCOC(=O)/C(C#N)=C1/C=CN(C)C(C)=N1	-2.2	1.5	67.3*	14.9	-2.0
COc1ccc(-c2cc(=O)c3c(OC)c(OC)c(OC)c(OC)c3o2)cc1OC	-1.9	5.9	32.4*	-0.9	7.4
Cc1ccc(-c2[nH]c(-c3ccc(C(=O)O)cc3)nc2-c2ccccc2)cc1	7.5	4.3	17.0	-376.0	+
COc1cc(/C=N/n2c(C3CCCCC3)n[nH]c2=S)cc(Br)c1O	-0.6	?	32.4*	7.6	0.9
Cc1ccc(C2=CCN(C)C(=O)N2c2ccc(Br)cc2)cc1	/	/	/	12.2	/
COc1ccc(C2/C(=C(/O)c3ccccc3)C(=O)C(=O)N2c2ccccn2)cc1OC (configuration not stated)	-1.1	-0.7	5.1	-6.6	-2.2
Oc1cnn(-c2ccccc2)c1	63.5*	93.8	4.8	19.4	3.3
COc1ccc(C2Nc3ccccc3C(=O)N2c2ccc(F)cc2)cc1CSc1ccccn1 (configuration not stated)	-1.3	3.0	14.3	6.8	9.1
COc1ccc(-c2cc(C(=O)NN=Cc3cccn3C)[nH]n2)cc1	/	/	/	3.4	/
Cc1[nH]n(-c2ccc([N+](=O)[O-])cc2)c(=O)c1C=NCCc1c(C)[nH]c2ccccc12	7.0	-3.1	30.7*	6.8	-1.6
CCOc1cc(/C=C2/NC(=O)N(CC(=O)Nc3cccc(C)c3)C2=O)ccc1OCC(N)=O	1.3	-1.0	38.2*	-6.4	2.6
Nc1[nH]c(C(=O)c2ccccc2)c(-c2cccc3ccccc23)c1C(=O)NCc1ccc(Cl)cc1Cl	/	/	/	-2.7	/
COc1ccc(C(=O)COC(=O)CCC(=O)Nc2ccc(C(C)=O)cc2)cc1	-0.7	-6.1	7.1	-3.3	+
COc1ccc(-c2c(C)c3ccc(O)cc3oc2=O)cc1OC	-104.6	-0.9	8.7	-262.8	+
Cc1ccc(C)c(NC(=S)/C(=C(\[O-])c2ccc(OC(F)F)cc2)[n+]2ccccc2)c1	32.6*	0.3	0.0	2.6	-0.5
SMILES	RecA splice inh	Mtb betalactam	GDH-TPI counter	CCHF vOTU inh	FBA Mtb inh
COC(=O)c1cc(-c2cnc(OC)nc2OC)c(=O)n2c1CCC2	/	/	/	4.8	/
COc1cc2ccccc2cc1C(=O)N/N=C/c1ccc2c(c1)OCO2	-0.1	9.0	42.3*	4.7	3.5
CCN(CC)c1ccc(C(=O)c2ccccc2C(=O)O)c(O)c1	-2.4	-3.1	42.0*	22.2	-5.8
CCOc1cc(/C=N/NC(=O)c2ccc(NC(=O)C3CC3)cc2)ccc1O	/	-1.4	18.8	22.5	-2.2
COc1ccc(-c2cc3ccc(OCC(C)=O)cc3oc2=O)cc1OC	-7.6	5.1	17.3	6.3	1.3
CCn1c(O)c(N=Nc2ccc(Cl)c(C(=O)O)c2)c2ccccc21	9.1	-5.5	35.0*	7.9	-19.5
Cc1ccc(C)n1-c1nccc(-c2ccco2)n1	-40.5	2.3	5.7	-124.6	158.4*
CCN(CC)c1ccc(/C=N/N(c2ccccc2)c2ccccc2)c(O)c1	-0.5	31.6	14.1	-3.7	-2.8

High-throughput results deposited in PubChem by several laboratories.
